Screening results (PubChem)
A selection: hits, their analogues and other compounds. The true share with any hit is near 17%.
HepG2 viability = HepG2 cytotoxicity, counter-screen for TGF-b inhibitors; 410,000 tested, 0.76% active; HepG2 CAGA-GFP viability, ATP luminescence, 18 h; Potency, µM (highest dose often 46.1 µM), inactives show at the highest dose activity change, negative = cytotoxicity, most hits filed as cytotoxic; AID 588856
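HepG2 CAGA-GFP cells (1000/well, DMEM with 1% FBS) received compound, then TGF-beta at 500 pg/mL final, and were incubated 18 hours at 37 degrees C. Viability was read by CellTiter-Glo luminescence. Media-only wells were set as complete cell-killing and DMSO as no toxicity.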
ATXN2 expr inh = inhibitors of ATXN2 expression; HEK-293 ATXN2-luciferase reporter, luminescence, 24 h; Potency, µM (titrated, usually from 57 µM), for inactives: at the top dose activity change, negative = inhibition, hits mostly inhibitors; 360,000 tested, 0.72% active; AID 1745845; note: % is set by controls: 0 for no effect and ±100 for the full control effect; nearly all actives have a fitted effect of over 55% in size
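qHTS (up to 57 uM final) was run with 24 h compound exposure of reporter cells at 37 °C. Each well was multiplexed: SteadyGlo luminescence measured ATXN2-luciferase expression after a fluorogenic Gly-Phe-AFC viability readout (25 uM final).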
TDP1 cell noCPT = qHTS for Inhibitors of human tyrosyl-DNA phosphodiesterase 1 (TDP1): qHTS in cells in absence of CPT | DT40 Tdp1-/- hTDP1 cells, no CPT, ATP luminescence, 48 h | Potency, µM (top dose mostly 46.2 µM), for the others: at the top dose activity change, negative = growth inhibition, most hits filed as inhibitors | 420,000 tested, 15% active; note: % is set by controls: 0 for no effect and ±100 for the full control effect; nearly all actives have a fitted effect of over 55% in size
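DT40 Tdp1-/-;hTDP1 cells, no CPT (DMSO vehicle only), 400 cells/well; compounds pin-transferred; ≥48 hr, 37 °C; CellTiter-Glo 30 min RT dark, luminescence read.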
S2 tox = viability counter-screen for ATXN expression inhibitors | 400,000 tested, 0.49% active | S2 cells (HEK-293 line with an ATXN2-luciferase reporter) viability, CellTiter-Fluor protease fluorescence, 24 h | Potency, µM (doses to about 56.7 µM), hits mostly cytotoxic; note: nearly all actives have a fitted effect of over 40% in size
TGFb inhibitor = inhibitors of TGF-b signaling; HepG2 CAGA-GFP TGF-b/SMAD3 reporter, GFP fluorescence, 18 h; TGF-beta stimulated, 500 pg/mL final; Potency, µM (series often up to 46.1 µM), for inactives: at the top dose activity, negative = inhibition, usual class: inhibitors; 410,000 tested, 1.2% active; AID 588855; note: % is set by controls: 0 for no effect and ±100 for the full control effect; nearly all actives have a fitted effect of over 65% in size
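TGF-beta reporter screen: HEPG2 CAGA-GFP, 1% FBS, 500 pg/mL TGF-beta final, 18 h; per-cell GFP summed per well; curves fitted and categorized by class.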
TDP1 cell CPT = growth inhibition of DT40 Tdp1-/-;hTDP1 cells with camptothecin (screen for TDP1 inhibitors). chicken DT40 Tdp1-/-;hTDP1 cells + 20 nM CPT, ATP luminescence, 48 h. Potency, µM (highest dose often 46.2 µM), for inactives: at the top dose activity change, negative = growth inhibition, actives largely listed as inhibitors. 420,000 tested, 12% active. AID 686979; note: % is set by controls: 0 for no effect and ±100 for the full control effect; nearly all actives have a fitted effect of over 55% in size
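Cell growth measured by CellTiter-Glo luminescence after a minimum 48 h, 37 C compound exposure with 20 nM CPT in Tdp1-knockout DT40 cells stably expressing hTDP1, seeded 400/well; qHTS titration format.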
The depositor's hits bear a star; i = inactive; ? = inconclusive; . = no result given; [ ] = remark or other dose. Calls come from the whole dose curve; as a rule, active = well fitted curve in the direction sought with a large enough effect; inconclusive = small, poorly fitted or top-dose-only effect, or another doubt; inactive = no such curve, though single readings can be large; an effect the other way counts as inactive or inconclusive. Potency is the fitted concentration of half-maximal effect.

SMILES | HepG2 viability | ATXN2 expr inh | TDP1 cell noCPT | S2 tox | TGFb inhibitor | TDP1 cell CPT
Cc1[nH]n(-c2ccc(Br)cc2)c(=O)c1/C=N/NC(=O)c1ccccc1 | -42% | . | 2.9µM* | i | 3.5µM* | 4.6µM*
Cc1cc(NC(=O)COC(=O)c2ccc(S(=O)(=O)N3CCCC3)cc2)no1 | -14% | -1% | 20% | i | 10% | 10%
COc1ccccc1N1CCN(C(=O)CN(CCc2ccccc2)S(C)(=O)=O)CC1 | -5% | 1% | 10µM* | i | -28% | ?
COc1ccc(CNCC(O)(c2ccccc2)c2ccccc2)cc1OC | -19% | -29% | 13µM* | i | -6% | -73%
CCOc1ccc(Br)cc1/C(C)=N\NC1=NCCN1 | -18% | -37% | 4.6µM* | i | -7% | 5.8µM*
CCCCCc1c(C)nc(Nc2ccc(F)cc2)[nH]c1=O | -19% | -19% | 16µM* | ? | 1% | ?
CC(=O)N1CCC[C@H]1C(=O)NCC1Cc2cc(F)cc(-c3ccc(F)c(C)c3)c2O1 (some centres undefined) | . | . | -23% | i | . | -4%[9.04 µM]
CCCSc1nc2sc3c(c2c(=O)n1-c1ccc(C)c(Cl)c1)CCN(C(C)=O)C3 | -9% | -12% | 23µM* | i | -14% | 23µM*
COc1ncc2ncc(=O)n(C)c2n1 | . | . | 1% | . | . | -4%
Cc1sc2ncnc(N3CCN(Cc4ccccc4)CC3)c2c1-c1ccccc1 | 5% | -28% | ? | i | 4% | ?
Cc1ccc(-n2nc(C(=O)N3CCN(c4cc(Cl)ccc4C)CC3)c(=O)n(C)c2=O)cc1 | -3% | -8% | ? | i | -20% | ?
O=C(Nc1ccccc1C(=O)N/N=C/c1ccncc1)c1ccccc1 | 5µM* | 34% | 21µM* | i | 4% | ?
O=CNc1cc(-c2ccc(C(=O)NC3CC3)cc2)cn2c(-c3ccc(F)c(Cl)c3)cnc12 | -20% | 0% | 13µM* | i | ? | 18µM*
COC1OC2COC(c3ccccc3)OC2C(=O)C1NC(=O)c1ccccc1 (centres undefined) | 2% | 5% | 4% | i | ? | 7%
COc1ccc(OC)c(NS(=O)(=O)c2ccc(NC(=O)C3COc4ccccc4O3)cc2)c1 (centres undefined) | -19% | -32% | 18µM* | i | ? | 15µM*
CCNCCCNCCCCNCCCNCC | . | . | 5.3µM* | . | . | 3.8µM*
CCCC(=O)c1ccc(N2CCN(C(=O)c3ccccc3Br)CC2)c(F)c1 | -23% | -16% | 13µM* | i | -5% | 18µM*
CC(C)NC(=O)c1cc(C2CCCCN2S(=O)(=O)c2cccs2)on1 (centres undefined) | 7% | -9% | -6% | i | 9% | -14%
c1ccc(CNc2ncnc3c2cnn3-c2ccccc2)cc1 | 3% | 1% | 4.6µM* | i | 15% | 5.8µM*
C[C@H](CO)N1C[C@H](C)[C@@H](CN(C)Cc2ccc(Cl)c(Cl)c2)Oc2ccc(NC(=O)Cn3cnnn3)cc2C1=O | -1% | -1% | -2% | i | 20% | ?
Cc1ccc(C(=O)Nc2ccccc2C(=O)NCc2ccco2)cc1 | 0% | -1% | ? | i | -18% | ?
C/C(=N\NC(=O)c1ccc2c(c1)OCO2)c1ccco1 | -36% | -30% | -25% | i | 1% | 8%
Cc1ccc(-n2c(N)cc(=O)nc2SCC(=O)NC2CCCCC2)cc1C | -28% | 7% | 5% | i | -5% | 9%
Nc1nc2[nH]c(=S)[nH]c2c(=O)[nH]1 | 15% | . | 2% | . | 8% | 3%
Cc1c2cnn(CC(=O)NCCN3CCOCC3)c(=O)c2c(C)n1Cc1ccccc1F | 9% | 2% | 6% | i | -4% | -2%
SMILES | HepG2 viability | ATXN2 expr inh | TDP1 cell noCPT | S2 tox | TGFb inhibitor | TDP1 cell CPT
Cc1ccc(NC(=O)c2ccccc2)cc1 | -14% | -14% | -17% | i | -3% | -6%
CCN(CC)C(=O)Cn1c(=O)n(-c2ccc(OC)cc2OC)c(=O)c2c(C)c(C(=O)N(CC)CC)sc21 | 0% | 4% | 17% | i | -2% | 5%
C=CCn1c(N)c(C(=O)OC(C)(C)C)c2nc3ccccc3nc21 | -11% | 0% | 12µM* | . | -7% | 21µM*
C=CCOC(=O)/C=C/C(=O)NC(N)=O | 5% | . | 16µM* | ? | 5% | 10µM*
O=C(c1ccccc1)N1CCN(C(=O)c2nn3c(C(F)(F)F)cc(-c4ccccc4)nc3c2Br)CC1 | 2% | 7% | 18µM* | i | -1% | ?
COc1ccc(NC(=O)COc2ccccc2C(N)=O)cc1S(=O)(=O)N1CCCCC1 | 3% | . | ? | ? | -3% | -10%
O=C(CN1CCN(c2nc(-c3ccccc3)cs2)CC1)NNC(=O)c1ccco1 | -32% | -30% | -26% | i | 28% | -28%
COc1ccccc1-c1nnc2sc(-c3ccc(N(C)C)cc3)nn12 | -20% | -17% | 0.082µM* | ? | ? | 0.0073µM*
CC(=O)Nc1ccc(-c2csc(-c3cccnc3)n2)cc1 | -38% | -6% | ? | i | 1% | ?
CCCNC(=S)N1CC2(C)CN(C(=O)C(=O)OCC)CC(C)(C1)C2=O | 0% | -1% | 6% | i | 1% | -5%
Cn1cccc1C(=O)N1CCC2(CC1)CN(C(=O)Nc1cccc(F)c1)C2 | . | . | ? | . | . | -10%
FC(F)(F)c1nnc2c(Sc3ccccn3)nc3ccccc3n12 | -23% | 11% | 4.6µM* | ? | ? | 5.2µM*
COc1cc(CN2CCCC(C(=O)Nc3cccc(-n4cccn4)c3)C2)ccc1F (centres undefined) | -27% | -21% | 26µM* | i | -20% | ?
CC1(C)Oc2ccc(C(=O)N/N=C/c3ccc(O)cc3)cc2NC1=O | -24% | 0% | -5% | i | 6% | 3%
COc1ccc2[nH]cc(CCNc3cc(-c4ccc(C(=O)N(C)C)cc4)ncn3)c2c1 | . | . | -17% | . | . | ?
Cc1ccc(-n2c(SCC(=O)O)nc3sc4c(c3c2=O)CCCC4)cc1 | -2% | -9% | 9% | i | 3% | 9%
